Screens deposited in PubChem BioAssay by several laboratories.
Yp Topo-I inh: inhibitors of Yersinia pestis topoisomerase I; Y. pestis Topo-I cleavage product accumulation, plate reader; activity, % at 10 µM; actives 0.064% (n = 360,000); AID 504884; in the data active = activity above about 50%, passing the limit was not always enough; inconclusive = no clear call, values can overlap the other calls
Rv3671c inh: Rv3671c (M. tuberculosis) protease inhibition. P9WHR9. inhibition, % at 5.96 µM. actives 0.048% (n = 320,000); in the data active = inhibition above about 38%;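 note: extracellular domain of Rv3671c used as enzyme; 0% = enzyme with DMSO and 100% = no enzyme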
Target sequence (P9WHR9 whole entry, looked up, the tested form may be a part): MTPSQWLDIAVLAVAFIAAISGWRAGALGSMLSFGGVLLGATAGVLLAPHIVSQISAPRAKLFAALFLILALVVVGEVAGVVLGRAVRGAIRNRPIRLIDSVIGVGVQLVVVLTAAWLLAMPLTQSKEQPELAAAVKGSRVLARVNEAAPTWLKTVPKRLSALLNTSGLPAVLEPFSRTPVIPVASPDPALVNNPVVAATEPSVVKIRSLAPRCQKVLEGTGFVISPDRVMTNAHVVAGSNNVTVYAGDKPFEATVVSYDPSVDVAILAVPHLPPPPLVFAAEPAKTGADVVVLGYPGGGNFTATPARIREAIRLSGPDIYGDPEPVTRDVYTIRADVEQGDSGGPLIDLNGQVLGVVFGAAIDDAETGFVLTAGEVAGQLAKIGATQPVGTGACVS
Mtb UGM inh: inhibitors of M. tuberculosis UDP-galactopyranose mutase; P9WIQ1; purified UGM, fluorescence polarization probe displacement; inhibition, % at 10 µM; actives 0.06% (n = 320,000); AID 504406; in the data active = inhibition above about 10%, passing the limit was not always enough; inconclusive = no clear call, values can overlap the other calls
PfHsp40 yeast: restores yeast growth despite PfHsp40 toxicity; S. cerevisiae expressing PfHsp40, growth rescue, ATP luminescence; growth rescue, % at 12.5 µM; actives 0.68% (n = 340,000); AID 504582; in the data active = growth rescue above about 28%, passing the limit was not always enough; inconclusive = no clear call, values can overlap the other calls;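 note: yeast W303a lacking pdr1 and pdr3 grown in galactose medium; growth measured after three days at 30 °C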
Mtb betalactam: beta-lactam sensitization of Mtb H37Rv; M. tuberculosis H37Rv growth with meropenem, percent inhibition; inhibition, % at 25 µM; actives 0.27% (n = 330,000); AID 434955; call rule not given here;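 note: growth measured after seven days incubation then overnight dye step; 0% = bacteria only wells and 100% = bacteria with antibiotic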
FadD28 binding: blocks FadD28 binding to the bisubstrate probe | fluorescence polarization | inhibition, % at 12.5 µM | actives 0.22% (n = 360,000); in the data active = inhibition above about 8.5%, passing the limit was not always enough; inconclusive = no clear call, values can overlap the other calls
* = called active by the depositor; ? = inconclusive; . = not tested or not shown. Only some compounds are listed: those with a hit (about 0.98% of all), similar ones and a draw of the others.

SMILES	Yp Topo-I inh	Rv3671c inh	Mtb UGM inh	PfHsp40 yeast	Mtb betalactam	FadD28 binding
O=C(Nc1ccccc1N(C(=O)c1ccco1)S(=O)(=O)c1cccs1)c1ccco1	-3	4	1	41*	-3	-3
O=C(Nc1ccccc1N1CCCCC1)c1cccc(OC(F)F)c1	57*	0	-2	4	12	-1
CCC(C)(C)n1nnnc1C(c1cccnc1)N1CCN(c2cccc(C(F)(F)F)c2)CC1 (configuration not stated)	34	-4	-1	215*	-11	-5
N#Cc1cccc(NC(=O)c2cc(C3CCCCN3C(=O)CCCc3ccccc3)on2)c1 (configuration not stated)	28	.	.	.	.	-2
Nc1cc(-c2ccccc2)ccc1O	-11	16	2	37*	-2	-5
CNc1ccc(-c2cccc(C#N)c2)cn1	1	.	.	.	.	-5
COc1ccc2c(c1)C1C=CCC1C(c1cc3c(cc1Br)OCO3)N2 (configuration not stated)	2	7	-2	68*	15	0
Cc1ccc(S(=O)(=O)n2c([N+](=O)[O-])cnc2C)cc1C	2	10	2	0	-3	-1
CCCn1nc(NC(=O)c2cccs2)c2cc3cc(C)ccc3nc21	1	-9	3	48*	19	-6
CC1(c2ccc(OC(F)F)cc2)NC(=O)N(CC(=O)Nc2ccc3[nH]c(=O)[nH]c3c2)C1=O (configuration not stated)	-3	-2	0	0	-10	12*
CC1(C(=O)NCc2ccco2)Cc2c(-c3ccc(C(N)=O)cc3)ccnc2O1 (configuration not stated)	-6	.	.	.	.	0
C=C(C)CN(CC)c1nc(N)c2c(N)nc3c(c2c1C#N)CC(=O)N3C12CC3CC(CC(C3)C1)C2	-9	-20	1	-1	6	-6
Cc1noc(NS(=O)(=O)c2ccc(NC(=O)/C=C/c3ccc(Br)cc3)cc2)c1C	9	.	2	1	8	9.7*
Cc1cccc(N2CCN(C(=O)C3COc4ccccc4O3)CC2)c1C (configuration not stated)	27	1	3	206*	6	-1
CC(=O)c1ccc([N+](=O)[O-])cc1	0	-1	1	0	-5	-2
CCOc1ccccc1N1CCN(C2=C(NS(=O)(=O)c3cccs3)C(=O)c3ccccc3C2=O)CC1	3	-3	2	2	60	14*
Cc1ccc(-c2csc(N3CCC[C@@H]3C(=O)NCCn3c(-c4ccncc4)nc4ccccc43)n2)cc1	-1	6	0	1	68	-2
COc1cc(Cl)ccc1OC1(C)CCN(Cc2ccc3ccccc3c2)C1 (configuration not stated)	19	.	.	.	.	-6
Cc1cc(C)cc(Cn2c3ccc(NC(=O)NCc4ccc(F)cc4)cc3c(=O)n2C)c1	34	.	.	.	.	0
O=C1CC(c2ccccc2)=NN1c1nc(-c2ccccc2)cs1	-20	4	-1	2	2	1
COc1ccc(N(CC(=O)N/N=C/c2ccc(-c3ccc([N+](=O)[O-])cc3)o2)S(=O)(=O)c2ccc(C)cc2)cc1	0	1	14*	0	91	-3
O=C(Nc1cccc(-c2csc(Nc3ccccc3)n2)c1)c1ccccc1	-24	-22	2	73*	88	6
COc1cc(C(=O)N2CCCC(C)(C(=O)NS(=O)(=O)C3CC3)C2)cc(OC)c1OC (configuration not stated)	6	.	.	.	.	-1
CCn1c(C)cc(/C=C2\NC(=O)N(CC(=O)Nc3cccc(C)c3)C2=O)c1C	-2	1	-1	-1	11	10*
O=C(COC(=O)c1ccc([N+](=O)[O-])o1)NC1CCCc2ccccc21 (configuration not stated)	-11	-26	1	262*	74	.
SMILES	Yp Topo-I inh	Rv3671c inh	Mtb UGM inh	PfHsp40 yeast	Mtb betalactam	FadD28 binding
CCN1C(=O)/C(=C\N(C)C)c2ccccc21	8	4	0	41*	-8	0
CCSC(=S)c1c(C)[nH]n(-c2ccccc2)c1=O	-2	2	0	34*	61	0
O=C(CC1C[C@H](C(=O)N2CCOCC2)[C@@]2(CCC3CCCC3)c3[nH]c4ccccc4c3CCN2C1=O)NCCCn1ccnc1 (some centres not stated)	4	9	1	-1	-3	-4
COc1ccc(S(=O)(=O)/N=C2/C=CC(=O)C(C)=C2C)cc1	-7	-5	-1	-1	51	0
COc1cc(CNC(=O)c2cc(-c3cc(F)ccc3OC(C)C)n[nH]2)cc(OC)c1	13	.	.	.	.	-9
O=C(Cc1ccccc1F)Nc1cccc(S(=O)(=O)N2CCCCC2)c1	9	.	.	.	.	-3
